The values that follow come from paper PMC5540273 (PLoS ONE, 2017).

The structures appear in SMILES notation.

The subject of one test is T1, LKB1.
T1 construct: gene STK11

A further test deals with T2, LOK.
T2 construct: gene STK10

The test system of a further test is T3, MEK1.
T3 construct: gene MAP2K1

For orientation: Kd means a measure of binding affinity in units of concentration. A higher Kd goes with weaker binding.
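Further: kd values determined as follow-up on hits from a single-replicate KINOMEscan panel screen.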

`CCn1c(-c2nonc2N)nc2ccccc21` [SB-693162/GW549034]: the Kd was 1.8 µM with LATS2 and greater than 10 µM with LRRK2. In the test with LKB1, `Nc1ncnc2c1ncn2-c1cccc2ccccc12` [SKF-97184] displayed a Kd greater than 10 µM. `COc1cc2ncn(-c3cc(OCc4ccncc4Br)c(C(N)=O)s3)c2cc1OC` [GW854278] yielded a Kd in the test with LOK of 0.5 µM. On the same count and under the same terms, in the case of `Cc1nnc(-c2ccc(C)c(-c3ccc(C(=O)O)cc3)c2)o1` [GW608005] it was greater than 10 µM. On to `Cc1ccccc1COc1cc(-n2cnc3cc(Cl)ccc32)sc1C(N)=O` [GW813349], for which, in the test with LRRK2, the Kd was greater than 10 µM. Consider `Nc1n[nH]c2nnc(-c3ccccc3)c(-c3ccccc3)c12` [GW554060], for which the Kd with LYN is greater than 10 µM. For `CCS(=O)(=O)c1ccc(OC)c(Nc2ncc(-c3ccc(F)cc3)o2)c1.Cl` [GW591947], the equilibrium dissociation constant (Kd) in the test on MAK is greater than 10 µM. With `Cc1nnc(-c2ccc3ncn(-c4ccc(S(C)=O)cc4)c3c2)o1` (centres unmarked), the Kd in the test on MAP4K2 was greater than 10 µM.

On to `CN1C(=O)C(Nc2cc(Cl)c(O)c(Cl)c2)=C(c2ccc(Cl)cc2)C1=O` [SB-404321], for which, in the test on MAPKAPK2, the Kd was greater than 10 µM.

On to `Cc1cccc(-c2nc(Nc3ccc4c(cnn4C)c3)c3ccccc3n2)n1` [GW876731], for which the Kd in the test on MAST1 was greater than 10 µM. Still for that read-out and setting: under `CN1C(=O)C(Nc2ccccc2)=C(c2ccccc2)C1=O` [SB-300079] stands greater than 10 µM. In the test with MEK1, `COc1cc2nccc(Nc3cccc(Oc4ccccc4)c3)c2cc1OC.Cl` [GW284543] had a Kd of 0.1 µM. In turn, `Cn1c(=O)c(F)c(Nc2ccc(I)cc2F)c2c(=O)n(OC[C@H](O)CO)cnc21` displayed a Kd in the test on MEK1 of 0.034 µM.
